We go through 24 compounds from PubChem BioAssay (Tox21).

“And” between values parts separate entries of the source, which are not always exact repeats. Equal values may be shown once. Inconclusive results are not listed. The source made the active and inactive calls. Unless noted, the call rests on the fitted dose curve; in most records, active means well fitted curve in the direction sought with a large enough effect in the repeat runs; inconclusive means weak or mixed curves; inactive means no such curve, though single readings can be large; an effect the other way counts as inactive or inconclusive.

Test [1] in a line: qHTS assay for small molecule agonists of the p53 signaling pathway (AID 651631; calls by dose curve; further: nearly all actives have a fitted effect of over 15% in size; further: potency means the concentration at half of the fitted maximal effect). A digest of the protocol: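 Readout was fluorescence from the LiveBLAzer FRET substrate, applied for 2 h at room temperature after 16 h compound exposure at 37 °C. Cells were the p53RE-bla HCT-116 line, with beta-lactamase driven by p53 response elements.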
In general terms: qHTS replaces the single test concentration by a dilution series.

Test [2] can be described thus: qHTS assay for small molecules that induce genotoxicity in human embryonic kidney cells expressing luciferase-tagged ATAD5 (AID 651632). Further: nearly all actives have a fitted effect of over 15% in size. A digest of the protocol: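 Quantitative HTS in HEK293T expressing luciferase-tagged ATAD5, whose levels rise upon DNA damage. Exposure ran 16 hr at 37C and 5% CO2, with luminescence read 30 min after Amplite addition at room temperature.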

A short description of test [3]: qHTS assay for small molecule agonists of the p53 signaling pathway - cell viability (AID 651633; calls by dose curve; further: series mostly up to about 83 µM; nearly all actives have a fitted effect of over 30% in size). A digest of the protocol: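 Viability counter-read: CellTiter-Glo luminescence (30 min, room temperature) in the same p53RE-bla plates. These plates had been exposed to compounds for 16 h at 37 C.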
Test [4] can be described thus: qHTS assay for small molecules that induce genotoxicity in human embryonic kidney cells expressing luciferase-tagged ATAD5 - cell viability (AID 651634; calls by dose curve; further: nearly all actives have a fitted effect of over 25% in size; further: potency means the concentration at half of the fitted maximal effect). The procedure, abridged: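 After 15.5 hr incubation with compound at 37C, 5% CO2, HEK293T ATAD5-luciferase cells received CellTiter-Fluor reagent; fluorescence intensity was quantified following 30 min at 37C.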
Test [5] can be described thus: qHTS assay for small molecule disruptors of the mitochondrial membrane potential - cell viability (AID 720634; calls by dose curve;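 further: human HepG2 liver cancer cells; series mostly up to about 83 µM; nearly all actives have a fitted effect of over 20% in size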). The procedure, abridged:
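ATP-based luminescent viability readout (CellTiter-Glo, 30 min, room temperature) in HepG2 cells multiplexed with the m-MPI membrane potential dye; compound exposure lasted 1 hr at 37 C.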

The nature of test [6]: qHTS assay for small molecule disruptors of the mitochondrial membrane potential (AID 720635). Further: potency means the concentration at half of the fitted maximal effect. The procedure, abridged:
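Mitochondrial membrane potential tracked with Mito-MPS dye, red aggregates (ex 540/em 590 nm) against green monomers (ex 490/em 535 nm). Compound treatment 1 hr at 37C, dye 30 min in HepG2.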

Test [7] can be described thus: qHTS assay to test for compound auto fluorescence at 590 nm (red) in HepG2 cells (AID 720674). The procedure, abridged:
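1 hr compound incubation on HepG2 cells, 37 C, 5% CO2; plate read ex 540 nm / em 590 nm; intensities reported as Rose Bengal sodium equivalents.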

Test [8] is described as follows: qHTS assay to test for compound auto fluorescence at 535 nm (green) in HepG2 cells (AID 720675).
Test [9] can be described thus: qHTS assay to test for compound auto fluorescence at 460 nm (blue) in HEK293 cells (AID 720678). The procedure, abridged: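 HEK293 cells (2,000 per well, medium with 10% dialyzed FBS) attached for 4-5 hr at 37C, then received compound and stood overnight at 37C, 5% CO2. Blue fluorescence was read at Ex/Em 405/460 nm and expressed relative to triamterene.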
Test [10] can be described thus: qHTS assay to test for compound auto fluorescence at 590 nm (red) in HEK293 cells (AID 720679). The procedure, abridged: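 HEK293 cells (2,000/well, medium with 10% dialyzed FBS) attached for 4-5 hr at 37C, received 23 nL compound and were incubated overnight at 37C, 5% CO2. Red fluorescence was then read at 540/590nm Ex/Em, referenced to Rose Bengal sodium.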

Turning to `CC(=O)OCCC(C)C`, the Potency result in test [1], in [2], in test [3], in test [4], in test [5] and in [6] was “inactive” each time. For the same compound, in test [9], the Potency entry is “inactive”. Besides, the call in test [7], in [8] and in test [10] was inactive.
On to `Nc1cccc(C(F)(F)F)c1`, for which the Potency entry in test [1], in test [2], in test [3], in test [4], in test [5] and in test [6] was “inactive” throughout. The Potency result in [9] was “inactive”. In addition, the outcome in test [7], in test [8] and in [10] was inactive.
Turning to `CC(O)CNCC(C)O` (stereo not given), the Potency result in test [1], in test [2], in test [3], in test [4], in [5] and in test [6] was “inactive” each time. In test [9], the Potency result was “inactive”. The compound was called inactive in test [7], in test [8] and in test [10].
In the case of `CC1(C)[C@@H](O[C@H]2O[C@H](C(=O)O)[C@@H](O)[C@H](O)[C@H]2O[C@@H]2O[C@H](C(=O)O)[C@@H](O)[C@H](O)[C@H]2O)CC[C@]2(C)[C@H]3C(=O)C=C4[C@@H]5C[C@@](C)(C(=O)O)CC[C@]5(C)CC[C@@]4(C)[C@]3(C)CC[C@@H]12`, the Potency entry in test [1], in test [2], in [3], in test [4], in [5] and in test [6] was “inactive” each time. For the same compound, the Potency entry in test [9] was “inactive”. Moreover, the compound was classed as inactive in test [7], in test [8] and in test [10].
Regarding `C[Si](C)(C)N[Si](C)(C)C`, the Potency entry in test [1], in test [2], in test [3], in test [4], in test [5] and in test [6] was “inactive” each time. Further, the Potency entry in test [9] is “inactive”. The compound was called inactive in [7], in test [8] and in test [10].
`OB(O)O`: the Potency entry in test [1], in [2], in [3], in test [4], in [5] and in test [6] was “inactive” in each case. Also, in test [9], the Potency result was “inactive”. Besides, the compound was classed as inactive in test [7], in test [8] and in [10].
With `Cc1cc(CC(=O)O)n(C)c1C(=O)c1ccc(Cl)cc1`, the Potency result in test [1], in test [2], in test [3], in [4], in test [5] and in test [6] was “inactive” throughout. In addition, in test [9], the Potency entry was “inactive”. For the same compound, the call in test [7], in [8] and in test [10] was inactive.
As to `CC(=O)CC(=O)N(C)C`, the Potency result in test [1], in test [2], in test [3], in test [4], in test [5] and in test [6] was “inactive” each time. Also, the Potency result in test [9] is “inactive”. Also, the result in test [7], in test [8] and in test [10] was inactive.
Consider `CC(C)(C)NC[C@H](O)COc1nsnc1N1CCOCC1`, for which the Potency result in test [1], in [2], in test [3], in test [4], in [5] and in test [6] was “inactive” in each case. The Potency result in test [9] is “inactive”. In addition, the compound was classed as inactive in [7], in test [8] and in [10].
`CCCN(CCC)C(=O)SCC`: the Potency result in [1], in test [2], in test [3], in [4], in [5] and in [6] was “inactive” in each case. For the same compound, the Potency result in test [9] is “inactive”. Moreover, the compound was classed as inactive in [7], in test [8] and in test [10].
With `Cc1cc(C)c(O)c(C)c1`, the Potency result in test [1], in test [2], in test [3], in test [4], in test [5] and in test [6] was “inactive” each time. Besides, in test [9], the Potency entry was “inactive”. The compound was classed as inactive in test [7], in test [8] and in test [10].
Turning to `OC[C@H]1O[C@@H](Oc2ccc(O)cc2)[C@H](O)[C@@H](O)[C@@H]1O`, the Potency result in test [1], in test [2], in test [3], in [4], in test [5] and in test [6] was “inactive” throughout. In addition, in test [9], the Potency result is “inactive”. The outcome in test [7], in test [8] and in test [10] was inactive.
In the case of `C=C(CC(=O)O)C(=O)O`, the Potency result in test [1], in test [2], in test [3], in test [4], in test [5] and in [6] was “inactive” each time. The Potency entry in [9] was “inactive”. The call in [7], in test [8] and in test [10] was inactive.
`Cc1ccccc1Cl`: the Potency entry in test [1], in [2], in test [3], in test [4], in test [5] and in test [6] was “inactive” each time. Besides, in test [9], the Potency result is “inactive”. Moreover, the compound was classed as inactive in test [7], in [8] and in test [10].
Consider `O=C(Cl)c1ccc(C(=O)Cl)cc1`, for which the Potency entry in [1], in test [2], in [3], in test [4], in test [5] and in test [6] was “inactive” each time. For the same compound, the Potency entry in [9] is “inactive”. Further, the result in test [7], in test [8] and in [10] was inactive.
Turning to `NC(=O)c1ncn([C@@H]2O[C@H](CO)[C@@H](O)[C@H]2O)n1`, the Potency in test [1] is 13.3 µM (active) and 64.4 µM (active). The Potency result in test [2], in test [3], in [4], in [5], in [6] and in test [9] was “inactive” each time. Further, the compound was called inactive in test [7], in test [8] and in [10].
For `CCCCCC(C)=O`, the Potency result in [1], in [2], in test [3], in test [4], in test [5] and in test [6] was “inactive” throughout. In test [9], the Potency result is “inactive”. In addition, the outcome in test [7], in test [8] and in test [10] was inactive.
For the compound `CCCCC(CC)COC(=O)c1ccc(C(=O)OCC(CC)CCCC)cc1` (stereo not given), the Potency entry in test [1], in [2], in test [3], in test [4], in [5] and in test [6] was “inactive” throughout. The Potency result in test [9] is “inactive”. In addition, the result in test [7], in [8] and in test [10] was inactive.
Take `Cc1nnc(NS(=O)(=O)c2ccc(N)cc2)s1`: the Potency entry in [1], in test [2], in [3], in test [4], in test [5] and in test [6] was “inactive” in each case. Moreover, in test [9], the Potency result was “inactive”. Also, the outcome in test [7], in [8] and in test [10] was inactive.
For `COCN(COC)c1nc(N(COC)COC)nc(N(COC)COC)n1`, the Potency result in [1], in test [2], in test [3], in test [4], in test [5] and in test [6] was “inactive” in each case. Moreover, the Potency result in test [9] is “inactive”. For the same compound, the result in [7], in [8] and in [10] was inactive.
As to `COC(=O)OC`, the Potency entry in test [1], in test [2], in [3], in [4], in test [5] and in test [6] was “inactive” throughout. Also, in [9], the Potency result was “inactive”. The compound was classed as inactive in [7], in test [8] and in test [10].
Regarding `CC(=O)OCc1ccc2c(c1)OCO2`, the Potency result in [1], in test [2], in test [3], in test [4], in [5] and in test [6] was “inactive” each time. Further, the Potency result in test [9] was “inactive”. The result in test [7], in test [8] and in [10] was inactive.
With `c1cnc2c(c1)ccc1cccnc12`, the Potency in test [1] was 30.9 µM (active) and 24.3 µM (active); in test [4], 6.92 µM (active) and 3.86 µM (active) and 7.7 µM (active); in test [6], 30.6 µM (active). Besides, the Potency entry in test [2], in test [3], in test [5] and in test [9] was “inactive” throughout. The result in test [7], in test [8] and in test [10] was inactive.
For `COc1c2ccoc2cc2oc(=O)ccc12`, the Potency entry in [1], in test [2], in test [3], in [4], in test [5] and in test [6] was “inactive” throughout. Besides, in [9], the Potency result is “inactive”. Also, the result in test [7], in test [8] and in test [10] was inactive.
